Screens deposited in PubChem by several laboratories.
CYP2C9 act = CYP2C9 (human) activation; recombinant CYP2C9, luciferin-H conversion, luminescence; active compounds read high; factor 1 = untreated enzyme, 0 = blocked; activation factor at 5 µM; hit rate 1.4% among 96,000;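 active means activation factor of 2 or more for CYP2C9 at a 5 µM dose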
CYP2C19 inh = human CYP2C19 inhibition | P33261 | CYP2C19 Supersomes, luciferin-H EGE luminescence, 30 min | inhibition, % at 5 µM | hit rate 21% among 96,000 | AID 778;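 active means CYP2C19 inhibition above a set limit at 5 µM in the primary screen, cut at about 50% in these data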
Target sequence (P33261 whole entry, looked up): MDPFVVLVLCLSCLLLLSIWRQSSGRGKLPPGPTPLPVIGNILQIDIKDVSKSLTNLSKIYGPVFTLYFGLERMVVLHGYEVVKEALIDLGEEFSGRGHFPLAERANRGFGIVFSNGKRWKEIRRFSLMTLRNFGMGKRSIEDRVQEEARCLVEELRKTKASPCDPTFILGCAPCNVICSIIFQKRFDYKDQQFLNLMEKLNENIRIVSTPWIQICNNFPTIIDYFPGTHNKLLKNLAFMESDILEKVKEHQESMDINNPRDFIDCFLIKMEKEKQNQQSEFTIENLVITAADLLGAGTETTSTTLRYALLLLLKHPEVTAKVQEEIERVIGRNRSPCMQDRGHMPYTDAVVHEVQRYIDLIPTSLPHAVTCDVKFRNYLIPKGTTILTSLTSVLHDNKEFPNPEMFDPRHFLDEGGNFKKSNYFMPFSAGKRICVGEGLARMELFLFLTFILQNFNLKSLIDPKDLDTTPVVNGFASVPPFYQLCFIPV
CYP2C9 inhib = human CYP2C9 inhibition | P11712 | CYP2C9 Supersomes, luciferin-H conversion, luminescence | inhibition, % at 5 µM | hit rate 20% among 96,000 | AID 777;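 active means blocking of liver enzyme CYP2C9 beyond about 50% at 5 µM, limit read from the data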
CYP2C19 activ = cytochrome P450 2C19 (human) activation; recombinant CYP2C19, luciferin-H EGE luminescence; active compounds read high; 0 = fully inhibited enzyme, 1 = untreated enzyme; activation factor at 5 µM; 96,000 tested, under 10 active; AID 1025;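 active means activation factor of at least 2 at 5 µM in the primary screen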
Cav32 inh = human Cav3.2 channel inhibition, primary screen. AID 449739. hit rate 4% among 100,000. B-score at 10 µM. Cav3.2-expressing cells, Fluo-4 calcium fluorescence FDSS; active compounds read low;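 active means single-dose well whose peak fluorescence ratio is a statistical outlier from its plate by either plate-standardised score or position-corrected B-score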
A number is an active result; – = inactive; · = no result given. Shown are actives, neighbours in structure and some others; about 27% of the full set was active somewhere.

SMILES	CYP2C9 act	CYP2C19 inh	CYP2C9 inhib	CYP2C19 activ	Cav32 inh
COc1ccc(NC(=O)CN2CCN(CC(=O)Nc3ccccc3Cl)CC2)cc1	–	85.0	–	–	–
Cc1cccc(NC(=O)CSCc2c(C)noc2C)c1C	–	73.6	–	–	–
CC(C)NC(=O)c1cc(C(=O)c2cc(Cl)ccc2O)coc1=N	–	68.9	–	–	–
CCOC(=O)c1c(C)[nH]c(C)c1C(=O)COC(=O)CCOc1ccccc1OC	–	77.0	83.3	–	–
COc1ccc(S(=O)(=O)N2CCN(C(=O)c3c(C)nn(-c4ccccc4)c3Cl)CC2)cc1	–	88	90	–	–
Cc1c(O)ccc(/C(Cc2ccc3ccccc3n2)=N\O)c1O	–	66	88	–	-4.8
COc1ccc(N(CC(=O)Nc2cc(C)ccc2OC)S(=O)(=O)c2c(C)noc2C)cc1	–	64	67	–	–
COc1ccc(NS(=O)(=O)c2cc(C(=O)O)ccc2C)cc1	–	–	–	–	–
CCN(CC)S(=O)(=O)c1cccc(C(=O)N[C@H](C(=O)OCC(=O)Nc2ccccc2)C(C)C)c1	–	93	99	–	-9.2
CN(C(=O)c1ccc2c(c1)OCO2)C1(C(=O)NC2CCCC2)CCCCC1	–	–	–	–	–
COCCOC(=O)c1c(C)nc(SCC(=O)Nc2ccc(OC)cc2)c(C#N)c1-c1ccco1	–	–	54.0	–	–
Cc1nc(SCc2c(F)cccc2Cl)n[nH]1	–	–	–	–	–
O=C(O)CCn1[nH]c(=O)c2ccccc2c1=O	–	–	–	–	–
Cc1ccc(-c2ccc(CCC(=O)O)n2Cc2ccco2)cc1	–	–	57	–	–
CCc1nc(SCC(=O)N2CCN(c3ccccc3)CC2)c2c(=O)n(C)c(=O)n(C)c2n1	·	·	·	·	–
CCN(c1ccc(NC(=O)COC(=O)c2ccc3ccccc3n2)cc1)C(C)C	–	–	–	–	–
C=C(C)CSc1nnc(-c2ccc(OC)cc2)n1N	–	–	–	–	–
Cc1ccc2nc(CSc3nnc(Cc4cccs4)n3C3CCCCC3)cc(=O)n2c1	–	71	52	–	–
CCOC(=O)C1Cc2ccccc2C(=O)O1 (configuration not stated)	–	–	–	–	–
CCCCc1ccc(S(=O)(=O)NCCc2ccncc2)cc1	–	100	68	–	-3.6
O=c1c2cc(F)ccc2[nH]c(=S)n1CCCN1CCOCC1	–	66.7	–	–	–
CCOc1ccc2nnc(-c3ccc(Br)cc3)n2n1	·	·	·	·	–
COc1ccc(S(=O)(=O)N(C)CC(=O)Nc2ccc3c(c2)OCO3)cc1	–	61	54	–	–
Cc1ccc(CN2C(=O)CCC2C(=O)NCCCN2CCCC(C)C2)cc1 (configuration not stated)	–	–	–	–	–
Cc1ccc(C)c(N(CC(=O)NCCC2=CCCCC2)S(C)(=O)=O)c1	–	–	–	–	–
SMILES	CYP2C9 act	CYP2C19 inh	CYP2C9 inhib	CYP2C19 activ	Cav32 inh
CN(Cc1ccccc1)C(=O)Cn1c(=O)oc2cc(S(=O)(=O)NCc3ccccc3)ccc21	–	–	–	–	–
Cn1cc(C(=O)c2ccc(Cl)cc2Cl)cc1C(=O)N/N=C(\N)COc1ccc(Cl)cc1Cl	–	–	86	–	·
O=S(=O)(c1ccccc1S(=O)(=O)N1CCCCC1)N1CCCCC1	–	–	–	–	–
COc1ccc(Br)cc1-c1noc(-c2ccccc2F)n1	–	–	–	–	–
C/C(NC(=O)c1cccs1)=C1\C(=O)C[C@@H]2[C@H]1C2(C)C	–	–	–	–	–
O=[N+]([O-])c1ccc(NC(=S)NCCc2ccc(Cl)cc2)cc1	–	–	–	–	–
COc1ccc(C(=O)NCCCc2nc3ccccc3n2Cc2cc(C)ccc2C)cc1OC	·	·	·	·	–
COc1ccc(-n2c(C)cc(C(=O)Cn3c(NCCO)nc4ccccc43)c2C)cc1	–	64.8	62.9	–	-6.77
CC(C)CNS(=O)(=O)c1ccc(S(=O)(=O)N2CCN(CCC#N)CC2)cc1	–	–	–	–	–
COc1ccc(S(=O)(=O)NCc2cccs2)cc1	–	95	–	–	–
O=C(c1ccc(CS(=O)(=O)c2ccccc2)o1)N1CCN(c2ncccn2)CC1	–	54.5	63.5	–	–
CC(=O)Nc1ccc(S(=O)(=O)n2cnc3cc(C)c(C)cc32)cc1	–	100	78	–	·
CCn1c(-c2ccccc2)ccc(C#N)c1=O	–	–	–	–	–
O=C(Nc1ccc(Cn2cccn2)cc1)c1ccc(COc2ccc(Br)cc2)cc1	–	–	–	–	–
Cc1ccc(N(C(=O)C2CCCO2)C2C=CS(=O)(=O)C2)cc1Cl (configuration not stated)	–	–	–	–	–
CSc1ccc(CNc2ccc(Cl)cc2)cc1	–	95.6	–	–	–
COC(=O)c1c(CSc2cccc(C)c2)noc1C(=O)NCc1ccco1	–	81.6	77.8	–	–
CCCc1nc2oc3c(NCC4CCCO4)ncnc3c2c2c1COC(C)(C)C2 (configuration not stated)	–	–	52	–	–
O=C(c1cc(-c2ccc(O)cc2)on1)N1CCc2ccccc2C1	–	82	–	–	-6.2
COc1ccccc1N(CC(=O)NCc1cccnc1)S(C)(=O)=O	–	–	–	–	–
O=C(NCc1ccco1)c1cc(C(=O)C2CC2)c[nH]1	–	–	–	–	–
Cc1cccc(-n2ncc3c(N4CC(C)CC(C)C4)ncnc32)c1 (configuration not stated)	–	–	81	–	·
CN(Cc1ccccc1)C(=O)CCSc1nc(-c2ccc3c(c2)OCO3)cc(C(F)(F)F)n1	·	·	·	·	-6.8
C=CCCCCCCCCC(=O)NN	–	100	89	–	–
Cc1ccc(SCC(=O)N2CC(C)OC(C)C2)cc1 (configuration not stated)	–	69	–	–	–
C=CCNC(=O)C1CCN(c2nc(C)cc(-c3ccccc3)n2)CC1	–	82	77	–	–
CS(=O)(=O)Nc1ccccc1C(=O)NCc1ccco1	–	–	–	–	–
CCOC(=O)C1=C(Cc2ccc(C)cc2)C(=O)c2ccccc2C1=O	–	74	61	–	–
CCOC(=O)/C(N=Nc1ccc(F)cc1)=C(/O)c1ccc([N+](=O)[O-])cc1	–	–	–	–	–
